Among the data in PubChem BioAssay (NCI) are growth values, retold here.

Some test systems named below: T-47D breast; BT-549 breast; MDA-MB-435 melanoma; SW-620 colon; MCF7 breast; HCT-116 colon; HCC-2998 colon; KM12 colon.
What all share (test): NCI-60 one-dose screen, 48 h (100 = growth as untreated, 0 = no growth, -100 = all killed)
What all share (conditions): 10 µM unless noted

Values joined by “and” are separate entries in the source; they are usually repeats but may differ in a detail not shown here. Identical values can stand only once. About 83,000 compounds went through this panel and 20% of them were active in at least one assay; those are over-represented in the sample as a whole.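 Activity criterion: percent growth below 10, measured after cells in 96-well plates were exposed to a single compound concentration for 48 hours.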 Active and inactive are the calls of the source.

As for `CC(C)(C)C1=CC(=O)C(C(C)(C)C)=CC1=O`, the growth in the assay with T-47D breast was 79.2% (inactive) and 112% (inactive); in the assay with BT-549 breast it was 91.7% (inactive) and 110% (inactive); with MDA-MB-435 melanoma it was 97.8% (inactive) and 110% (inactive); in the assay on SW-620 colon, 106% (inactive) and 104% (inactive); in the assay with MCF7 breast it was 86.5% (inactive) and 97.2% (inactive); in the assay on HCT-116 colon it was 88.5% (inactive) and 105% (inactive). Also, the growth with HCC-2998 colon is 94.4% (inactive) and 101% (inactive); in the assay with KM12 colon it was 110% (inactive).
As to `CC(=O)Nc1ccc(OC(C)=O)cc1`, the growth is 78.1% (inactive) and 103% (inactive) with T-47D breast; 11.9% (inactive) and 103% (inactive) in the assay with BT-549 breast; -29.5% (active) and 107% (inactive) in the assay on MDA-MB-435 melanoma; 26% (inactive) and 94.2% (inactive) with SW-620 colon; 91.8% (inactive) in the assay on MCF7 breast; -14.7% (active) and 104% (inactive) in the assay with HCT-116 colon. Further, the growth in the assay on HCC-2998 colon is -28.8% (active) and 112% (inactive); in the assay on KM12 colon it was 2.42% (active) and 112% (inactive).
Consider `CCCC(=O)Oc1ccc(CC)cc1`, for which the growth in the assay on T-47D breast is 90.9% (inactive); in the assay with BT-549 breast, 107% (inactive); with MDA-MB-435 melanoma, 107% (inactive); in the assay on SW-620 colon it was 111% (inactive); in the assay on MCF7 breast, 92.4% (inactive); in the assay with HCT-116 colon it was 101% (inactive). Further, the growth in the assay on HCC-2998 colon and with KM12 colon was 102% (inactive) each time.
Regarding `CN(C)c1ccc(C(=N)c2ccc(N(C)C)cc2)cc1`, the growth in the assay with T-47D breast is 16.9% (inactive) and 33.1% (inactive); in the assay with BT-549 breast it was 70.1% (inactive) and 40.6% (inactive); with MDA-MB-435 melanoma it was -7.96% (active) and -36.7% (active); in the assay on SW-620 colon, 9.98% (active) and 17.7% (inactive); in the assay with MCF7 breast, 10.1% (inactive) and 2.28% (active); in the assay on HCT-116 colon, 18.5% (inactive) and 11.9% (inactive). Also, the growth with HCC-2998 colon is 52.4% (inactive) and 48% (inactive); with KM12 colon, 14.4% (inactive) and 18.7% (inactive).
For `S=c1nn[nH]n1C1CCCCC1`, the growth was 124% (inactive) in the assay with T-47D breast; 125% (inactive) with BT-549 breast; 102% (inactive) in the assay with MDA-MB-435 melanoma; 99.8% (inactive) in the assay with SW-620 colon; 101% (inactive) in the assay with MCF7 breast; 101% (inactive) in the assay with HCT-116 colon. For the same molecule, the growth with HCC-2998 colon was 113% (inactive); in the assay on KM12 colon, 110% (inactive).
Regarding `CCOC(=O)CN1CCC(C(=O)OCC)CC1`, the growth was 102% (inactive) in the assay on T-47D breast; 105% (inactive) in the assay with BT-549 breast; 114% (inactive) in the assay on MDA-MB-435 melanoma; 108% (inactive) with SW-620 colon; 103% (inactive) with MCF7 breast; 98.1% (inactive) in the assay with HCT-116 colon. The growth in the assay with HCC-2998 colon was 103% (inactive); in the assay with KM12 colon it was 109% (inactive).
Consider `CCOC(C)=N`, for which the growth is 103% (inactive) in the assay on T-47D breast; 108% (inactive) with BT-549 breast; 118% (inactive) with MDA-MB-435 melanoma; 107% (inactive) in the assay with SW-620 colon; 104% (inactive) in the assay with MCF7 breast; 95.1% (inactive) in the assay on HCT-116 colon. Besides, the values for the growth in the assay with HCC-2998 colon and in the assay on KM12 colon were 103% (inactive) and 111% (inactive), respectively.
Consider `O=P(O)(O)OC1C(OP(=O)(O)O)C(OP(=O)(O)O)C(OP(=O)(O)O)C(OP(=O)(O)O)C1OP(=O)(O)O.[Cu+2]` (stereo not drawn), for which the growth in the assay with T-47D breast was 101% (inactive); with BT-549 breast, 126% (inactive); with MDA-MB-435 melanoma, 101% (inactive); with SW-620 colon, 95.6% (inactive); in the assay with MCF7 breast, 86.8% (inactive); in the assay with HCT-116 colon it was 96.6% (inactive). Besides, the growth with HCC-2998 colon is 96.3% (inactive); in the assay on KM12 colon, 100% (inactive).
As to `O=C(O)c1cccc(Br)c1`, the growth in the assay with T-47D breast is 92.3% (inactive) and 83.4% (inactive); in the assay with BT-549 breast, 104% (inactive); in the assay on MDA-MB-435 melanoma it was 114% (inactive) and 107% (inactive); in the assay on SW-620 colon it was 112% (inactive) and 104% (inactive); in the assay on MCF7 breast, 98.7% (inactive) and 98.2% (inactive); with HCT-116 colon, 99.7% (inactive) and 97.6% (inactive). Also, the growth with HCC-2998 colon was 122% (inactive) and 103% (inactive); in the assay with KM12 colon, 101% (inactive) and 106% (inactive).
On to `COC(=O)c1nc(=S)[nH]c(C(=O)OC)c1C(=O)c1ccc(OC)cc1`, for which the growth is 125% (inactive) in the assay on T-47D breast; 109% (inactive) in the assay with BT-549 breast; 110% (inactive) in the assay with MDA-MB-435 melanoma; 105% (inactive) with SW-620 colon; 93.6% (inactive) in the assay with MCF7 breast; 115% (inactive) with HCT-116 colon. The growth with HCC-2998 colon is 118% (inactive); with KM12 colon it was 103% (inactive).
For the molecule `CCn1c2ccc(N(C)C)cc2c2cc(N(C)C)ccc21`, the growth is 88.2% (inactive) in the assay on T-47D breast; 96.6% (inactive) in the assay on BT-549 breast; 111% (inactive) with MDA-MB-435 melanoma; 96.2% (inactive) with SW-620 colon; 86.4% (inactive) with MCF7 breast; 101% (inactive) in the assay on HCT-116 colon. The growth with HCC-2998 colon is 99.2% (inactive); in the assay with KM12 colon, 92.8% (inactive).
